Gal4-VP16 FLuc: VP16 counterscreen qHTS for inhibitors of ROR gamma transcriptional activity | Drosophila S2 Gal4-VP16 UAS-luciferase, luminescence, 20 h | Potency, µM (doses to about 53.6 µM), inactives show top-dose activity, negative = inhibition, hits mostly inhibitors | 3.5% of 310,000 active | AID 2546, 2010;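 further: Gal4-VP16 expression switched on by copper sulfate through the metallothionein promoter; nearly all actives have a fitted effect of over 50% in size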
ALOX12 inh: Primary qHTS assay for inhibitors of human arachidonate 12S-lipoxygenase (ALOX12): Round 2 | Polyunsaturated fatty acid lipoxygenase ALOX12 (Homo sapiens), P18054 | purified 12hLO, xylenol orange hydroperoxide absorbance | Potency, µM (series often up to 108 µM), for the others: at the top dose activity change, negative = inhibition, usual class: inhibitors | 1.1% of 580,000 active | AID 1671190, 2021
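Hydroperoxide product was detected by ferrous iron/xylenol orange as the 573 to 405 nm absorbance ratio. Arachidonic acid at 40 uM (final) was turned over for 30 min at room temperature by 150 nM human 12hLO, pH 7.0 Hepes buffer, after 15 min compound preincubation.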
RORgamma inh: qHTS for inhibitors of ROR gamma transcriptional activity. Potency, µM (top dose mostly 53.6 µM), without a hit: top-dose activity change, negative = inhibition, actives largely listed as inhibitors. 5.4% of 310,000 active. Nuclear receptor ROR-gamma (Mus musculus), P51450. Drosophila S2 Gal4-RORgamma UAS-luciferase reporter, 20 h; further: nearly all actives have a fitted effect of over 60% in size
Target sequence (P51450 whole entry, looked up, the tested form may be a part): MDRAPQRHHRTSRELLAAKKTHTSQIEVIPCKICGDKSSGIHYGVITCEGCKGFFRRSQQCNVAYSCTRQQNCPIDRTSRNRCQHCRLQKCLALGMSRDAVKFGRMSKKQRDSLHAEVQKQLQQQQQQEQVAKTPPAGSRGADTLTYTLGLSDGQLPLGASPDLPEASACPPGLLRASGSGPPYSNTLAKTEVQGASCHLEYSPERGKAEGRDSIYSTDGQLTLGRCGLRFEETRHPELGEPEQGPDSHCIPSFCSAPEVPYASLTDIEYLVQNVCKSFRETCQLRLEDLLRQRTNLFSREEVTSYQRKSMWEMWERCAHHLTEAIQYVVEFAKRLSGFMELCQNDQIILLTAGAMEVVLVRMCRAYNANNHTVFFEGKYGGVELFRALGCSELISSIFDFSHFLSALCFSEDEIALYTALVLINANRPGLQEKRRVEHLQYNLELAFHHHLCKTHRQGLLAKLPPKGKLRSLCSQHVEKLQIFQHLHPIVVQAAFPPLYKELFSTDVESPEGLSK
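Read-out: Photinus luciferase luminescence; inhibitors lower reporter signal. Insect Schneider cells with Gal4-ROR gamma fusion under metallothionein promoter, UAS reporter; 700 uM final copper sulfate induction, 20 hr, ambient temperature.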
TDP1 cell CPT: qHTS for Inhibitors of human tyrosyl-DNA phosphodiesterase 1 (TDP1): qHTS in cells in presence of CPT. AID 686979, 2013. chicken DT40 Tdp1-/-;hTDP1 cells + 20 nM CPT, ATP luminescence, 48 h. Potency, µM (titrated, usually from 46.2 µM), inactives show at the highest dose activity change, negative = growth inhibition, most hits filed as inhibitors. 12% of 420,000 active; further: nearly all actives have a fitted effect of over 55% in size
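Chicken DT40 Tdp1-/- cells stably complemented with human TDP1 were seeded at 400 cells/well in medium containing 20 nM camptothecin, exposed to pin-transferred compounds, and grown at 37 °C for at least 48 hr. Viability was read as ATP luminescence.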
DT40 TDP1 no CPT: qHTS for Inhibitors of human tyrosyl-DNA phosphodiesterase 1 (TDP1): qHTS in cells in absence of CPT; 15% of 420,000 active; AID 686978, 2013; DT40 Tdp1-/- hTDP1 cells, no CPT, ATP luminescence, 48 h; Potency, µM (titrated, usually from 46.2 µM), inactives show top-dose activity change, negative = growth inhibition, hits mostly inhibitors; further: nearly all actives have a fitted effect of over 55% in size
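Growth kinetics read by CellTiter-Glo luminescence after ≥48 hr at 37 °C. Cells: DT40 Tdp1-/- stably carrying human TDP1, 400 per well, compound exposure in the absence of CPT (DMSO vehicle).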
ELG1 repair inh: qHTS screen for small molecules that inhibit ELG1-dependent DNA repair in human embryonic kidney (HEK293T) cells expressing luciferase-tagged ELG1 | Potency, µM (titrated, usually from 46.1 µM), without a hit: at the highest dose activity change, negative = inhibition, most hits filed as inhibitors | HEK293T ELG1-luciferase reporter, luminescence, 16 h; DNA damage induced by 5-fluorouridine | 2.3% of 330,000 active | AID 504467, 2011; further: nearly all actives have a fitted effect of over 55% in size
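In this reporter screen, reduction of luminescence relative to DMSO vehicle indicated activity. Compounds and 5-fluorouridine were added together to 2,000 cells per well, incubated for 16 hr at 37 °C, then developed with ONE-Glo.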
* = called active by the depositor; ? = inconclusive; . = no result shown; [ ] = dose if it differs, or a comment. Hits are enriched below; roughly 15% of the tested compounds scored in any of these assays. The call rests on the fitted dose curve; in most records, active means well fitted curve in the direction sought with a large enough effect; inconclusive means small, poorly fitted or top-dose-only effect, or another doubt; inactive means no such curve, though single readings can be large; an effect the other way counts as inactive or inconclusive. On the % scale 0 is the no-effect control and ±100 the full control effect; potency means the concentration at half of the fitted maximal effect.

SMILES	Gal4-VP16 FLuc	ALOX12 inh	RORgamma inh	TDP1 cell CPT	DT40 TDP1 no CPT	ELG1 repair inh
Cn1cc([C@@H](NC(=O)c2ccc3c(c2)OCC(=O)N3)C2CC(O)C2)cn1 (some centres undefined)	.	39.0%	.	.	.	.
Cc1csc(NC(=O)C2CCCN(S(=O)(=O)c3ccc(Br)s3)C2)n1 (centres undefined)	?	1.1%	-11.7%	16.4µM*	18.4µM*	?
CCOc1ccc(NC(=O)c2cc3n(n2)C(C(F)(F)F)CC(c2ccco2)N3)cc1 (centres undefined)	-11.1%	3.9%	-4.4%	-17.7%	-26.8%	10.7%
CC(C)COc1ccc(C(=O)Nc2nonc2-c2ccc(OC(C)C)cc2)cc1	.	29.9%	.	.	.	.
CCCCOc1ccc(/C=C/C(=O)N(CC)CC(=O)Nc2ccc3c(c2)OCCO3)cc1OC	.	-5.7%	.	?	-22.9%	18.3µM*
COc1ccc2ccccc2c1CN1CCSCC1	1.8%	1.58µM*	-25.6%	-6.2%	-4.1%	-18.8%
COC(=O)C1C2CCC(C2)C1C(=O)OCC(=O)c1ccc(Cl)cc1 (centres undefined)	.	3.2%	.	.	.	.
CN(C)c1ccc(CN2CCC(C(N)=O)CC2)cc1	2.4%	-30.9%	5.1%	-7.7%	-12.7%	-3.0%
C[C@@H]1CN([C@H](C)CO)C(=O)c2cc(NC(=O)C3CCCCC3)ccc2O[C@@H]1CN(C)Cc1ccncc1	.	-0.2%	.	?	-19.2%	15.8%
CCC[N+](CC#CCO)(CC#Cc1ccccc1)CCC	-3.0%	-1.9%	21.3%	0.7%	-3.2%	?
O=C(c1ccccc1F)N1CCC2(CC1)N=C(c1ccccc1)NO2	.	42.3%	.	.	.	.
C=C1c2nc3ccccc3n2C=C(c2ccc(C)cc2)N1c1ccccc1	.	?	.	8.2µM*	13µM*	.
Cc1ccccc1C(=O)Nc1ccc2c(c1)nc(CN1CCC(C)CC1)n2C	.	6.1%	.	.	.	.
COc1ccc(OC)c(C(=O)OCc2nc3ccccc3o2)c1	.	18.5%	.	.	.	.
S=c1[nH]nc(-c2ccccn2)n1/N=C/c1cccc2ccccc12	?	5.62µM*	2.24µM*	-1.2%	0.2%	1.8%
CC1(C(=O)NS(=O)(=O)Cc2ccccc2C(F)(F)F)CCN1C(=O)c1ccccc1 (centres undefined)	.	-7.5%	.	-29.5%	-6.6%	.
Cc1ccc(C(=O)c2ccccc2C(=O)O)cc1C	-7.3%	-6.3%	5.4%	9.0%	0.1%	-1.2%
Cc1ccc(CN(C(=O)COc2ccc([N+](=O)[O-])cc2)c2ccccn2)cc1	.	-21.4%	.	?	16.4µM*	.
CCOC(=O)c1oc2ccccc2c1NC(=O)c1cccc(OC)c1OC	3.0%	-7.2%	-15.7%	16.4µM*	18.4µM*	?
CCOc1ccccc1C1NC(=O)N(CC(=O)Nc2ccc(C)cc2)C2=C1C(=O)OC2 (centres undefined)	.	-2.8%	.	.	.	.
CCOc1ccc(CNC(=O)CCCn2nc(CC)n3c(cc4occc43)c2=O)cc1	-26.6%	-26.4%	-3.2%	?	?	?
Cc1ccc(CN2CN(S(=O)(=O)c3cccs3)c3nc4ccccc4nc32)cc1	-19.8%	0.0%	19.0%	16.4µM*	20.6µM*	?
Cn1c(=O)c2c3c(sc2n2c(SCC(=O)c4ccccc4)nnc12)COC(C)(C)C3	-3.9%	.	9.0%	.	.	6.2%
O=C(NCc1ccccn1)c1ccc2c(c1)CC(=O)N2Cc1ccc(F)cc1	.	0.7%	.	.	.	.
NC(=O)CNC(=O)C1=C[C@@H](NC(=O)Nc2ccccc2Br)[C@@H](O)[C@H](O)C1	.	26.1%[176 µM]	.	.	.	.
SMILES	Gal4-VP16 FLuc	ALOX12 inh	RORgamma inh	TDP1 cell CPT	DT40 TDP1 no CPT	ELG1 repair inh
COc1ccccc1CC(=O)N1CC[C@@H](NC(=O)c2cnccn2)[C@H](O)C1	.	8.0%	.	.	.	.
Cc1cc(C#N)c(C)n1-c1cc(S(=O)(=O)N2CCOCC2)ccc1N1CCCC1	18.0%	?	0.8%	16.4µM*	14.6µM*	.
S=c1[nH]nc(COc2ccccc2)n1/N=C/C=C/c1ccccc1	4.47µM*	-15.7%	?	-11.1%	-2.2%	12.6%
CCOc1ccc(C(=O)COC(=O)Cn2cnc3c2c(=O)n(C)c(=O)n3C)cc1	.	-25.8%	.	10.6%	-5.3%	9.8%
CCn1cc(S(=O)(=O)CC(=O)Nc2cccc(C)c2)c2ccccc21	-3.2%	6.5%	20.2%	4.0%	-20.3%	-3.5%
O=C1c2cccc3c([N+](=O)[O-])ccc(c23)C(=O)N1c1nccs1	5.01µM*	-18.7%	5.62µM*	3.26µM*	3.26µM*	?
Cc1ccccc1C(=O)N1CCC(C(=O)Nc2ccc(S(=O)(=O)N3CCCC3)cc2)CC1	1.1%	-8.7%	32.3%	?	18.4µM*	?
CCc1ccc(C(=O)OCC(=O)c2c(N)n(CC(C)C)c(=O)n(C)c2=O)cc1	-23.0%	0.0%	20.7%	?	?	8.2µM*
COc1cccc(NC(=S)N2CCC(C(=O)c3ccc(F)cc3)CC2)c1	.	-27.3%	.	?	?	.
CCOC(=O)Nc1nc2ccc(Cn3cccc3)cc2[nH]1	.	?	.	0.82µM*	0.581µM*	.
CSc1ccc(/C=C2\C=Cc3ccc([N+](=O)[O-])cc32)cc1	.	.	.	?	11.2µM*	.
CCOC(=O)C1=CCN(S(=O)(=O)c2ccc(Br)cc2)C1c1cccc(C)c1 (centres undefined)	.	0.6%	.	?	25.9µM*	.
COc1cccc(-c2cccc(COc3cnc4c(ccn4CC(=O)O)c3)c2)c1F	.	50.1µM*	.	.	.	.

Assay outcomes from PubChem.
